Screens: PubChem, The Scripps Research Institute Molecular Screening Center
M1 PAM = human M1 muscarinic receptor positive allosteric modulators, primary screen, CHO-K1 cells, Fluo-8 calcium fluorescence, 1536-well; Muscarinic acetylcholine receptor M1 (Homo sapiens), P11229; CHO-K1 hM1, ACh EC20; 0% = ACh EC20, 100% = maximal ACh; activation, % at 3 µM; 360,000 tested, 0.088% active; in the data active means activation above about 19%, passing the limit was not always enough
Target sequence (P11229 whole entry, looked up): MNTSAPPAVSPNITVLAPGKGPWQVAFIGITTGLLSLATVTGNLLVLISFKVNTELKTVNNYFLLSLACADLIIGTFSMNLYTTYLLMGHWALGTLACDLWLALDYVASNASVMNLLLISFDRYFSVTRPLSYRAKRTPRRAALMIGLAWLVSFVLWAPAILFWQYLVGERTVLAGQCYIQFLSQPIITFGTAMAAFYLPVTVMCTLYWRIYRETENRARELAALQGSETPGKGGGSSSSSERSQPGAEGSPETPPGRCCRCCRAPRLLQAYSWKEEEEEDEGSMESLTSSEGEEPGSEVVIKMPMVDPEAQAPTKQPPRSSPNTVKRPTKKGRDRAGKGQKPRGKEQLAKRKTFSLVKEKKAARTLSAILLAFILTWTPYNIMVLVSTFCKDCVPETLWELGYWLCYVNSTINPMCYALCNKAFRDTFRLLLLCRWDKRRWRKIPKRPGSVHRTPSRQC
CHRM1 agonist = human M1 muscarinic receptor agonists, primary screen, Fluo-8 calcium fluorescence, CHO-K1 cells, HTS; 360,000 tested, 0.33% active; activation, % at 3 µM; CHO-K1 hM1, agonist mode; 0% DMSO, 100% acetylcholine EC100; Muscarinic acetylcholine receptor M1 (Homo sapiens), P11229;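 active means activation above the run's mean compound activation plus 3 SD, cut at about 16% in these data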;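 further: peak over basal fluorescence ratio within a 140 s kinetic read after compound addition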
M1 antag = human M1 muscarinic receptor antagonists, primary screen, CHO-K1 cells, Fluo-8 calcium fluorescence, 1536-well; Muscarinic acetylcholine receptor M1 (Homo sapiens), P11229; CHO-K1 hM1, ACh EC80 antagonist; 360,000 tested, 1.3% active; AID 588852, 2011; inhibition, % at 3 µM;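 active means percent inhibition above its own plate's cutoff, namely the mean of that plate's compound wells plus 3 SD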;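 further: peak over basal fluorescence ratio during 140 s after agonist addition; 0% = ACh EC80 plus DMSO and 100% = DMSO alone without agonist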
M1 ag parental = counter-screen for M1 agonists: effect in parental CHO-K1 cells | Fluo-8 calcium fluorescence; scaled to maximal ATP response, vehicle zero | activation, % at 3 µM | 360,000 tested, 0.48% active; in the data active means activation above about 15%;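 further: untransfected CHO-K1 host cells lacking M1 receptor as counterscreen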
M1 PAM parental = nonselective calcium activators in parental CHO-K1 cells, primary screen, counter-screen for M1 PAM project, cell-based, Fluo-8 calcium fluorescence, full deck, 1536-well | ATP EC20; 0% at ATP EC20, 100% at ATP max | activation, % at 3 µM | 360,000 tested, 0.02% active | AID 602247, 2012;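 active means activation above the run cutoff, the mean activation of all test compounds plus 3 SD, cut at about 40% in these data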;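 further: peak over basal fluorescence ratio in a 140 s read after ATP addition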
CHO-K1 Ca antag = M1 antagonist counterscreen hit in parental CHO-K1 cells; 360,000 tested, 0.6% active; ATP-induced calcium, Fluo-8 fluorescence; inhibition, % at 3 µM;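 active means inhibition above a per-plate cutoff, the plate's mean sample inhibition plus 3 SD, cut at about 24% in these data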;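 further: 0% = DMSO plus EC80 ATP and 100% = DMSO alone without ATP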
* hit, by the source's call. In the library only some 2.3% were active in any assay of this set; here they are far more common.

Results for CC(C)(C)n1nnnc1C(c1cccs1)N(Cc1cccnc1)Cc1ccco1 (centres undefined) ?
M1 PAM: -19; CHRM1 agonist: -2; M1 antag: 98*; M1 ag parental: 0; M1 PAM parental: 23; CHO-K1 Ca antag: -10

How did CCOC(=O)C1=CCN(S(=O)(=O)c2ccc(C)cc2)C1c1cccc(Br)c1 (centres undefined) do in these assays?
M1 PAM: -5; CHRM1 agonist: -7; M1 antag: 11; M1 ag parental: 0; M1 PAM parental: -9; CHO-K1 Ca antag: 29*

Results for Cc1ccc(NC(=O)CN(C)C(=O)C(Sc2ccccc2)c2ccccc2)cc1 (centres undefined) ?
M1 PAM: 3; CHRM1 agonist: -5; M1 antag: -6; M1 ag parental: 1; M1 PAM parental: 4; CHO-K1 Ca antag: -9

What do the screens show for `Cc1ccc(N2C(=O)C3ON(c4ccccc4)C(c4ccncc4)C3C2=O)c(C)c1` (centres undefined)?
M1 PAM: 7; CHRM1 agonist: -3; M1 antag: -5; M1 ag parental: 0; M1 PAM parental: 7; CHO-K1 Ca antag: 8

What do the screens show for `CCOc1ccccc1CNS(=O)(=O)c1ccc(-c2cnc(C3CC3)o2)cc1`?
M1 PAM: -15; CHRM1 agonist: 3; M1 antag: 36*; M1 ag parental: 13; M1 PAM parental: -15; CHO-K1 Ca antag: 14

How did CCOC(=O)COc1cc2c3c(c(=O)oc2cc1C)CCCC3 do in these assays?
M1 PAM: -22; CHRM1 agonist: -5; M1 antag: 48*; M1 ag parental: 3; M1 PAM parental: 15; CHO-K1 Ca antag: 5

What do the screens show for `O=C1c2ccccc2C(=O)N1CC1=CCS(=O)(=O)C1`?
M1 PAM: 1; CHRM1 agonist: -1; M1 antag: -14; M1 ag parental: 0; M1 PAM parental: 8; CHO-K1 Ca antag: -7

What do the screens show for `O=C(COC(=O)CCc1ccccc1)NNC(=O)c1ccccc1`?
M1 PAM: 13; CHRM1 agonist: -1; M1 antag: -22; M1 ag parental: 0; M1 PAM parental: 30; CHO-K1 Ca antag: -13

Results for O=C(Nc1nnc(-c2ccccc2Cl)o1)c1nc2ccccc2s1 ?
M1 PAM: -6; CHRM1 agonist: 74*; M1 antag: 1; M1 ag parental: 48*; M1 PAM parental: 0; CHO-K1 Ca antag: 0

Results for O=C(Nc1ccc(N2CCOCC2)cc1)Nc1ccc(Cl)c(Cl)c1 ?
M1 PAM: -33; CHRM1 agonist: 4; M1 antag: 55*; M1 ag parental: 13; M1 PAM parental: -16; CHO-K1 Ca antag: 33*

How did Cc1oc2nc(SCC(=O)NC3CCCCC3)nc(N)c2c1C do in these assays?
M1 PAM: 11; CHRM1 agonist: 3; M1 antag: -21; M1 ag parental: 0; M1 PAM parental: 3; CHO-K1 Ca antag: -1

What do the screens show for `CC(=O)NCCC(=O)N(C)CC1CCN(CCc2cccc(C(F)(F)F)c2)CC1`?
M1 PAM: 0; CHRM1 agonist: -5; M1 antag: -3; M1 ag parental: 0; M1 PAM parental: 7; CHO-K1 Ca antag: -3

Results for COCOc1ccc(/C=C/C(=O)c2c(OCOC)cc(OCOC)c(CC=C(C)C)c2O)cc1OCOC ?
M1 PAM: 11; CHRM1 agonist: 3; M1 antag: 0; M1 ag parental: -1; M1 PAM parental: -10; CHO-K1 Ca antag: 29*

What do the screens show for `COc1ccc(CNc2ccc(Br)cc2)cc1`?
M1 PAM: 1; CHRM1 agonist: -4; M1 antag: -1; M1 ag parental: 1; M1 PAM parental: 16; CHO-K1 Ca antag: -12

How did Cc1ccc(NS(=O)(=O)c2ccc(C(=O)N3CC(C)CC(C)C3)cc2)cc1 (centres undefined) do in these assays?
M1 PAM: -17; CHRM1 agonist: 60*; M1 antag: 53*; M1 ag parental: 53*; M1 PAM parental: -6; CHO-K1 Ca antag: 36*

How did CC1(C)C2CCC(C2)C1(C)NC(=O)CN1CCN(Cc2ccccc2)CC1 (centres undefined) do in these assays?
M1 PAM: -12; CHRM1 agonist: -8; M1 antag: 9; M1 ag parental: 1; M1 PAM parental: 25; CHO-K1 Ca antag: -5

How did O=C(Cc1ccccc1)Nc1ccc(NC(=O)c2ccco2)nc1 do in these assays?
M1 PAM: 14; CHRM1 agonist: 0; M1 antag: -9; M1 ag parental: 0; M1 PAM parental: -4; CHO-K1 Ca antag: 25*

Results for CCc1ccc(-c2cc(C)no2)cc1S(=O)(=O)N1CCCN(Cc2ccc(F)cc2)C1 ?
M1 PAM: -7; CHRM1 agonist: -4; M1 antag: 2; M1 ag parental: 0; M1 PAM parental: 33; CHO-K1 Ca antag: -9

Results for O=C(Nc1ccccc1)c1nc[nH]c1C(=O)NCCNC(=O)c1[nH]cnc1C(=O)Nc1ccccc1 ?
M1 PAM: -10; CHRM1 agonist: 1; M1 antag: 25*; M1 ag parental: 3; M1 PAM parental: 10; CHO-K1 Ca antag: -9

Results for CC(=O)c1c(C)oc2ccc(N(C(C)=O)S(=O)(=O)c3ccc(F)cc3C)cc12 ?
M1 PAM: 11; CHRM1 agonist: -3; M1 antag: -12; M1 ag parental: 1; M1 PAM parental: 15; CHO-K1 Ca antag: -8

How did CS(=O)(=O)Nc1ccc(-c2cccc3nccn23)cc1 do in these assays?
M1 PAM: -12; CHRM1 agonist: -2; M1 antag: 24*; M1 ag parental: 0; M1 PAM parental: 0; CHO-K1 Ca antag: 6

What do the screens show for `O=C(c1ccc(Cl)s1)N1CCN(S(=O)(=O)c2ccc(Cl)cc2)CC1`?
M1 PAM: 14; CHRM1 agonist: 0; M1 antag: -11; M1 ag parental: 0; M1 PAM parental: 8; CHO-K1 Ca antag: -9

What do the screens show for `CN(C)c1nc(-c2ccccc2)c2cnn(Cc3ccccc3)c2n1`?
M1 PAM: 6; CHRM1 agonist: -1; M1 antag: -1; M1 ag parental: 0; M1 PAM parental: 12; CHO-K1 Ca antag: -21

Results for CC(Oc1cccc(Cl)c1)C(=O)N1CCCN(C)CC1 (centres undefined) ?
M1 PAM: 13; CHRM1 agonist: -6; M1 antag: -13; M1 ag parental: 0; M1 PAM parental: -1; CHO-K1 Ca antag: -10
